The text below walks through data of the supplement of paper PMC3545927.

The test has as its target furin, P09958. In words: furin cleavage Z-score vs untreated control; higher = more cleavage, active = 3.5 or more, inactive = 1 or less, 8 variable residues between constant flanks. The method, boiled down: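 Cleavage by purified furin was measured on 8-mer peptides fused to a cDNA oligonucleotide and held on magnetic beads by their N-terminus. Reactions (0.01 ml, 1:10 enzyme:substrate) ran 7.5, 15 or 30 min in 50 mM HEPES pH 7.5 with CaCl2 and NaCl. Released DNA was adapter-tagged by PCR and sequenced, with read counts giving abundance. Log counts versus furin-free reactions were lowess-adjusted and scaled by median absolute deviation to give the cleavage Z-score.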

The list shows a part of the results. How many sequences the whole screen found active is unknown.

furin, P09958, sequence (P09958 whole entry, the tested form may be a part): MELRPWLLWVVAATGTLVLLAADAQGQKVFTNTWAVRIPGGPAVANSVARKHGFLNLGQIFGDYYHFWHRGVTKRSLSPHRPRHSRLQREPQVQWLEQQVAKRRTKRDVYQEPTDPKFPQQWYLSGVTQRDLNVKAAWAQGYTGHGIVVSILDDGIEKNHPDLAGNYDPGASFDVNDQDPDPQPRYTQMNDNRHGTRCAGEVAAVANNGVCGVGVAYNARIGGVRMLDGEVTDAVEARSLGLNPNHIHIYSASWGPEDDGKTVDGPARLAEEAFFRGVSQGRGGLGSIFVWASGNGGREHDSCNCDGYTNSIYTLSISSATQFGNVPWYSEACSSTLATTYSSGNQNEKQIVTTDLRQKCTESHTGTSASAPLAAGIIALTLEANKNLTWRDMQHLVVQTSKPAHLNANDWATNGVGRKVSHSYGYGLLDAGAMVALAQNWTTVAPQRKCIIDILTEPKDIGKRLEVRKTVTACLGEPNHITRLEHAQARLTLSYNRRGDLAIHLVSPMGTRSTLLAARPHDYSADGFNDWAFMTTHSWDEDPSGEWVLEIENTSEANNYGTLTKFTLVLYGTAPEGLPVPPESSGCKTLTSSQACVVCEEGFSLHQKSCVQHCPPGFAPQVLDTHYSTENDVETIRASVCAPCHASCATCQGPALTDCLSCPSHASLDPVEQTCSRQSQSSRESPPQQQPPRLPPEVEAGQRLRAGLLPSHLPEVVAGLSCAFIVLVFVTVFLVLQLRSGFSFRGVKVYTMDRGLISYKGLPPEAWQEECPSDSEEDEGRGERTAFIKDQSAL

B1: HC763 (peptide)
chain: CAMRSPVFTDAGNASASA
For the sequence B1, the “furin cleavage Z-score” value is 0.639 (inactive) (7.5 min), -0.615 (inactive) (15 min) and -0.411 (inactive) (30 min).

B2: HC2107 (peptide)
chain: CAFDVVCCSMAGNASASA
B2: the “furin cleavage Z-score” value was -0.364 (inactive) (7.5 min), 0.607 (inactive) (15 min) and -0.057 (inactive) (30 min).

B3: HC913 (peptide)
chain: CAGERPSGMFAGNASASA
As for B3, the “furin cleavage Z-score” value by setting is: (7.5 min) 1.14; (15 min) -1.35 (inactive); (30 min) -0.577 (inactive).

B4: HC1885 (peptide)
chain: CATTPCSLSWAGNASASA
As to B4, the “furin cleavage Z-score” value runs as follows: (7.5 min) 1.37; (15 min) 1.04; (30 min) 0.14 (inactive).

B5: HC190 (peptide)
chain: CARGRRQPIPAGNASASA
Consider B5, for which the “furin cleavage Z-score” value is 0.155 (inactive) (7.5 min), -0.409 (inactive) (15 min) and -0.134 (inactive) (30 min).

B6: FS-2418 (peptide)
chain: CARGRRQKQNAGNASASA
Turning to B6, the “furin cleavage Z-score” value (7.5 min) was 0.749 (inactive), the “furin cleavage Z-score” value (15 min) was 0.513 (inactive) and the “furin cleavage Z-score” value (30 min) is 0.917 (inactive).

B7: FS-2394 (peptide)
chain: CARGRRGMKDAGNASASA
As to B7, the “furin cleavage Z-score” value by setting is: (7.5 min) 0.884 (inactive); (15 min) 1.5; (30 min) 2.14.

B8: FS-1563 (peptide)
chain: CARPIRSRRAAGNASASA
As to B8, the “furin cleavage Z-score” value runs as follows: (7.5 min) 11.5 (active); (15 min) 11.2 (active); (30 min) 9.54 (active).

B9: FS-1062 (peptide)
chain: CARGRRSRRAAGNASASA
On to B9, for which the “furin cleavage Z-score” value is 5.6 (active) (7.5 min), 4.73 (active) (15 min) and 4.94 (active) (30 min).

B10: FS-2674 (peptide)
chain: CARGRRSHDPAGNASASA
B10: the “furin cleavage Z-score” value by setting is: (7.5 min) 0.899 (inactive); (15 min) 3.42; (30 min) 3.55 (active).

B11: HC746 (peptide)
chain: CACPAGHAVGAGNASASA
On to B11, for which the “furin cleavage Z-score” value by setting is: (7.5 min) -0.805 (inactive); (15 min) -1.77 (inactive); (30 min) 0.00889 (inactive).

B12: HC433 (peptide)
chain: CAPLGNWFGCAGNASASA
Take B12: the “furin cleavage Z-score” value (7.5 min) amounted to 1.65, the “furin cleavage Z-score” value (15 min) was 0.567 (inactive) and the “furin cleavage Z-score” value (30 min) came to 1.54.

B13: FS-890 (peptide)
chain: CAVKSRLKRLAGNASASA
For B13, the “furin cleavage Z-score” value runs as follows: (7.5 min) 9.42 (active); (15 min) 12 (active); (30 min) 9.55 (active).

B14: HC1497 (peptide)
chain: CAIKSLTERLAGNASASA
B14: the “furin cleavage Z-score” value (7.5 min) is -0.222 (inactive), the “furin cleavage Z-score” value (15 min) is -0.416 (inactive) and the “furin cleavage Z-score” value (30 min) is -0.246 (inactive).

B15: FS-1011 (peptide)
chain: CAHSSRLKRLAGNASASA
Consider B15, for which the “furin cleavage Z-score” value was 6.44 (active) (7.5 min), 7.96 (active) (15 min) and 7.66 (active) (30 min).

B16: HC1816 (peptide)
chain: CADGMEECSQAGNASASA
Take B16: the “furin cleavage Z-score” value is -0.375 (inactive) (7.5 min), 0.927 (inactive) (15 min) and 0.477 (inactive) (30 min).

B17: HC1697 (peptide)
chain: CAMSECSQHLAGNASASA
B17: the “furin cleavage Z-score” value (7.5 min) is 0.222 (inactive), the “furin cleavage Z-score” value (15 min) was 0.351 (inactive) and the “furin cleavage Z-score” value (30 min) came to 1.22.

B18: HC1740 (peptide)
chain: CAMEECSCHLAGNASASA
Turning to B18, the “furin cleavage Z-score” value was 0.898 (inactive) (7.5 min), -0.945 (inactive) (15 min) and 0.106 (inactive) (30 min).

B19: HC1287 (peptide)
chain: CALDSFDPLVAGNASASA
For the sequence B19, the “furin cleavage Z-score” value by setting is: (7.5 min) 0.861 (inactive); (15 min) 0.184 (inactive); (30 min) 1.88.

B20: HC1356 (peptide)
chain: CALEGEPGDPAGNASASA
Consider B20, for which the “furin cleavage Z-score” value was -0.565 (inactive) (7.5 min), 0.288 (inactive) (15 min) and 0.927 (inactive) (30 min).

B21: FS-1459 (peptide)
chain: CAKMRRKKRFAGNASASA
With B21, the “furin cleavage Z-score” value (7.5 min) is 7.33 (active), the “furin cleavage Z-score” value (15 min) is 9.76 (active) and the “furin cleavage Z-score” value (30 min) was 8.97 (active).

B22: FS-352 (peptide)
chain: CALNEIKKRFAGNASASA
Take B22: the “furin cleavage Z-score” value is 0.841 (inactive) (7.5 min), -1.42 (inactive) (15 min) and -0.561 (inactive) (30 min).

B23: FS-1457 (peptide)
chain: CAGSIRKKRFAGNASASA
Regarding B23, the “furin cleavage Z-score” value was 6.25 (active) (7.5 min), 7.01 (active) (15 min) and 6.64 (active) (30 min).

B24: HC578 (peptide)
chain: CAYKRYISWCAGNASASA
As to B24, the “furin cleavage Z-score” value (7.5 min) was 0.0156 (inactive), the “furin cleavage Z-score” value (15 min) was 0.474 (inactive) and the “furin cleavage Z-score” value (30 min) turned out to be 1.13.

B25: HC1215 (peptide)
chain: CANLKCPCQVAGNASASA
With B25, the “furin cleavage Z-score” value runs as follows: (7.5 min) -0.928 (inactive); (15 min) -0.942 (inactive); (30 min) -0.8 (inactive).

B26: FS-590 (peptide)
chain: CAFWVRSKRSAGNASASA
B26: the “furin cleavage Z-score” value by setting is: (7.5 min) 9.47 (active); (15 min) 8.07 (active); (30 min) 7.6 (active).

B27: FS-1085 (peptide)
chain: CASQFRSKRSAGNASASA
As for B27, the “furin cleavage Z-score” value is, setting by setting: (7.5 min) 9.98 (active); (15 min) 9.45 (active); (30 min) 7.11 (active).

B28: FS-564 (peptide)
chain: CASQQRQYRSAGNASASA
On to B28, for which the “furin cleavage Z-score” value runs as follows: (7.5 min) 2.45; (15 min) 5.55 (active); (30 min) 5.41 (active).

B29: FS-874 (peptide)
chain: CASSTRSKRSAGNASASA
In the case of B29, the “furin cleavage Z-score” value by setting is: (7.5 min) 11.9 (active); (15 min) 11.3 (active); (30 min) 10 (active).

B30: FS-464 (peptide)
chain: CAMSTWSKRSAGNASASA
Regarding B30, the “furin cleavage Z-score” value runs as follows: (7.5 min) 0.45 (inactive); (15 min) 1.32; (30 min) 1.43.
